According to PubChem BioAssay (Tox21):
“And” between values parts separate entries of the source, which are not always exact repeats. Equal values may be shown once. Records with an inconclusive call do not appear. Entries that show only a call come without a potency. Where a structure was tested more than once in an assay, its records may differ in their call. The source made the active and inactive calls. Unless noted, the call rests on the fitted dose curve; in most records, active means well fitted curve in the direction sought with a large enough effect in the repeat runs; inconclusive means weak or mixed curves; inactive means no such curve, though single readings can be large; an effect the other way counts as inactive or inconclusive.

Experiments:
[1] = qHTS assay to identify aromatase inhibitors - cell viability counter screen (AID 743084);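 further: cells stimulated with testosterone during compound exposure; nearly all actives have a fitted effect of over 55% in size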; further: potency means the concentration at half of the fitted maximal effect
[2] = qHTS assay to identify small molecule that activate the aryl hydrocarbon receptor (AhR) signaling pathway - cell viability counter screen (AID 743086); further: nearly all actives have a fitted effect of over 45% in size; further: potency means the concentration at half of the fitted maximal effect
Outline: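 HepG2-AhR-luc (HG2L7.5c1) cells, 4000/well, treated 24 h at 37 C with compound; viability measured as CellTiter-Fluor fluorescence after 30 min in the same wells as the luciferase read.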

[3] = biological target: Peroxisome proliferator-activated receptor gamma (Homo sapiens) (UniProt P37231); assay: qHTS assay to identify small molecule antagonists of the peroxisome proliferator-activated receptor gamma (PPARg) signaling pathway (AID 743191; calls by dose curve; further: nearly all actives have a fitted effect of over 30% in size; further: potency means the concentration at half of the fitted maximal effect)
Outline: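 GeneBLAzer PPARg UAS-bla HEK293H cells, 5 h post-plating, exposed to compounds 17 h at 37C. LiveBLAzer B/G FRET substrate added for 1 h at room temperature; beta-lactamase reporter read by fluorescence intensity.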

[4] = qHTS assay for small molecule agonists of the antioxidant response element (ARE) signaling pathway - cell viability counter screen (AID 743203; calls by dose curve; further: nearly all actives have a fitted effect of over 55% in size; further: potency means the concentration at half of the fitted maximal effect)
Outline: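 ATP content via CellTiter-Glo luminescence served as the viability measure. Cells: ARE-bla HepG2, 2,000 per well. Exposure: 16 hrs, 37C/5% CO2.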

[5] = qHTS assay for small molecule activators of the heat shock response signaling pathway - cell viability counter screen (AID 743209); further: nearly all actives have a fitted effect of over 50% in size; further: potency means the concentration at half of the fitted maximal effect
Outline: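 Compounds dissolved in DMSO were added to overnight-plated HSE-bla HeLa cells and left 5 h at 37 C. Cell viability was quantified by luminescence using CellTiter-Glo.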

[6] = qHTS assay to identify small molecule agonists of the peroxisome proliferator-activated receptor delta (PPARd) signaling pathway - cell viability counter screen (AID 743211); further: nearly all actives have a fitted effect of over 55% in size; further: potency means the concentration at half of the fitted maximal effect
Outline: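 Tox21 library compounds, delivered in DMSO, were incubated 17 h with PPARd-bla HEK293H cells; cytotoxicity was taken from CellTiter-Glo luminescence read 30 min after reagent addition.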

[7] = biological target: Peroxisome proliferator-activated receptor delta (Homo sapiens) (UniProt Q03181); assay: qHTS assay to identify small molecule agonists of the peroxisome proliferator-activated receptor delta (PPARd) signaling pathway (AID 743212; calls by dose curve)
Outline: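 Read-out: beta-lactamase FRET fluorescence after 2 h room-temperature incubation with LiveBLAzer B/G substrate. Cells were HEK293H carrying a UAS-bla reporter for PPARd, treated at 37 C with DMSO-dissolved compounds.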

[8] = qHTS assay to identify small molecule antagonists of the peroxisome proliferator-activated receptor delta (PPARd) signaling pathway - cell viability counter screen (AID 743213); further: nearly all actives have a fitted effect of over 50% in size; further: potency means the concentration at half of the fitted maximal effect
Outline: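 HEK293H cells with the PPARd UAS-bla reporter, co-treated 17 h at 37 C with compounds and L165041 (300 nM final), were lysed with CellTiter-Glo. Luminescence indicated viable cell content.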

[9] = biological target: Peroxisome proliferator-activated receptor delta (Homo sapiens) (UniProt Q03181); assay: qHTS assay to identify small molecule antagonists of the peroxisome proliferator-activated receptor delta (PPARd) signaling pathway (AID 743215; active means well fitted inhibition curve with a large enough effect in the signal ratio in the repeat runs, not every such curve was filed as active; the % refers to the signal ratio;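 further: cells stimulated with agonist L165041 at 300 nM final during compound exposure; series mostly up to about 62 µM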)
Outline: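 Here, a reporter line (HEK293H, beta-lactamase under a UAS) measures PPARd signaling. Compounds are tested against agonist L165041 at 300 nM final concentration over 17 h at 37 C, with fluorescence read after substrate.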

[10] = biological target: Bile acid receptor (Homo sapiens) (UniProt Q96RI1); assay: qHTS assay to identify small molecule antagonists of the farnesoid-X-receptor (FXR) signaling pathway (AID 743217; active means well fitted inhibition curve with a large enough effect in the signal ratio in the repeat runs, not every such curve was filed as active; the % refers to the signal ratio)
Outline: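 Test compounds are pin-transferred onto FXR-bla HEK 293T cells, then chenodeoxycholic acid is added at 50 uM final. After 16 h at 37 °C, LiveBLAzer B/G substrate is applied for 2 h at room temperature and fluorescence read.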

[11] = qHTS assay to identify small molecule agonists of the farnesoid-X-receptor (FXR) signaling pathway - cell viability counter screen (AID 743218); further: nearly all actives have a fitted effect of over 45% in size; further: potency means the concentration at half of the fitted maximal effect
Outline: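 Quantitative HTS counter screen measuring ATP-based viability via CellTiter-Glo luminescence in HEK 293T cells carrying a UAS-driven beta-lactamase reporter, after 16 h compound exposure at 37 C.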

[12] = biological target: Bile acid receptor (Homo sapiens) (UniProt Q96RI1); assay: qHTS assay to identify small molecule agonists of the farnesoid-X-receptor (FXR) signaling pathway (AID 743220; active means well fitted activation curve with a large enough effect in the signal ratio in the repeat runs, not every such curve was filed as active; the % refers to the signal ratio)
Outline: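 FXR-UAS-bla HEK 293T cells carrying a UAS-driven beta-lactamase reporter were plated for 5 h at 37C/5% CO2, then exposed to DMSO-dissolved Tox21 10K compounds for 16 h at 37C. A LiveBLAzer B/G FRET substrate was loaded for 2 h at room temperature before fluorescence reading.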

[13] = qHTS assay to identify small molecule antagonists of the farnesoid-X-receptor (FXR) signaling pathway - cell viability counter screen (AID 743221; active means well fitted cell-killing curve with a large enough effect in the repeat runs, not every such curve was filed as active; further: nearly all actives have a fitted effect of over 50% in size; further: potency means the concentration at half of the fitted maximal effect)
Outline: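 Cytotoxicity is taken from ATP luminescence (CellTiter-Glo, 30 min, room temperature) in FXR-bla HEK 293T cells previously incubated 16 h at 37 C with compound and chenodeoxycholic acid at 50 uM final.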

[14] = biological target: Vitamin D3 receptor (Homo sapiens) (UniProt P11473); assay: qHTS assay to identify small molecule agonists of the vitamin D receptor (VDR) signaling pathway (AID 743222; calls by dose curve)
Outline: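 Tox21 cell reporter format: VDR-bla line, 16 h compound exposure in 5% CO2 at 37C, then fluorescence intensity after 2 h with LiveBLAzer B/G FRET substrate.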

[15] = biological target: Vitamin D3 receptor (Homo sapiens) (UniProt P11473); assay: qHTS assay to identify small molecule antagonists of the vitamin D receptor (VDR) signaling pathway (AID 743223; active means well fitted inhibition curve with a large enough effect in the signal ratio in the repeat runs, not every such curve was filed as active; the % refers to the signal ratio)
Outline: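 Quantitative HTS in VDR-bla reporter cells stimulated with 1alpha,25-dihydroxyvitamin D3, 3 nM final. Compound exposure 16 h, 37C, 5% CO2. Read-out: beta-lactamase FRET substrate fluorescence, 2 h RT.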

[16] = qHTS assay to identify small molecule antagonists of the peroxisome proliferator-activated receptor gamma (PPARg) signaling pathway - cell viability counter screen (AID 743194); settings: Potency: co-treated with 50 nM rosiglitazone; further: nearly all actives have a fitted effect of over 55% in size
Outline: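 Cytotoxicity counter screen in PPARg-bla HEK293H cells, same wells as reporter assay. Compounds plus 50 nM rosiglitazone (final) for 17 h at 37 C, then viability read by CellTiter-Glo luminescence.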

[17] = qHTS assay for small molecule activators of the heat shock response signaling pathway (AID 743210; active means well fitted activation curve with a large enough effect in the signal ratio in the repeat runs, with a control signal flat, not every such curve was filed as active; the % refers to the signal ratio;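 further: HeLa cells with beta-lactamase reporter driven by heat shock elements; series mostly up to about 63 µM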)
Outline: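 Beta-lactamase reporter read-out: FRET substrate fluorescence after 2.5 h at RT, following 5 h compound treatment at 37 C of HeLa cells carrying HSE-driven bla reporter; quantitative HTS format.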

[18] = biological target: Peroxisome proliferator-activated receptor gamma (Homo sapiens) (UniProt P37231); assay: qHTS assay to identify small molecule agonists of the peroxisome proliferator-activated receptor gamma (PPARg) signaling pathway (AID 743094; active means well fitted activation curve with a large enough effect in the signal ratio in the repeat runs, not every such curve was filed as active; the % refers to the signal ratio)
Outline: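 Agonism was assessed in a beta-lactamase reporter system, HEK293H cells with a stably integrated UAS-bla construct under PPARg control; the 17 h treatment at 37C preceded a 1 h room-temperature FRET substrate read.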

[19] = qHTS assay for small molecule agonists of the antioxidant response element (ARE) signaling pathway (AID 743202; active means well fitted activation curve with a large enough effect in the signal ratio in the repeat runs, not every such curve was filed as active; the % refers to the signal ratio; further: potency means the concentration at half of the fitted maximal effect)
Outline: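 HepG2 ARE-bla reporter line, 2,000 cells/well; 5 h preincubation 37 C/5% CO2; compound (DMSO) 16 h 37 C; B/G FRET substrate 2 h RT; fluorescence intensity.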

Chain of Peroxisome proliferator-activated receptor delta (Homo sapiens) (Q03181 whole entry, looked up): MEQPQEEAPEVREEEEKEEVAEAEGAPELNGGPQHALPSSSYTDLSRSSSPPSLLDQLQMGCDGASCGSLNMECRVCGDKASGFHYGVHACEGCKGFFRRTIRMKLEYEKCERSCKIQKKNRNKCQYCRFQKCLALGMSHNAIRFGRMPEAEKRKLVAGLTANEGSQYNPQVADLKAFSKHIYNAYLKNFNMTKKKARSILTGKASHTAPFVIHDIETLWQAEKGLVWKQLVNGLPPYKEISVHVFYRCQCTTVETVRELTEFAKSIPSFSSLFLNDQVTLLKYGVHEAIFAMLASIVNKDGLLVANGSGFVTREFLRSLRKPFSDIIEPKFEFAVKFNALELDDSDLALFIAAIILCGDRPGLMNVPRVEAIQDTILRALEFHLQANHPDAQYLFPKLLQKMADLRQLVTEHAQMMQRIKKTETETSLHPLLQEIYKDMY
Chain of Peroxisome proliferator-activated receptor gamma (Homo sapiens) (P37231 whole entry, looked up): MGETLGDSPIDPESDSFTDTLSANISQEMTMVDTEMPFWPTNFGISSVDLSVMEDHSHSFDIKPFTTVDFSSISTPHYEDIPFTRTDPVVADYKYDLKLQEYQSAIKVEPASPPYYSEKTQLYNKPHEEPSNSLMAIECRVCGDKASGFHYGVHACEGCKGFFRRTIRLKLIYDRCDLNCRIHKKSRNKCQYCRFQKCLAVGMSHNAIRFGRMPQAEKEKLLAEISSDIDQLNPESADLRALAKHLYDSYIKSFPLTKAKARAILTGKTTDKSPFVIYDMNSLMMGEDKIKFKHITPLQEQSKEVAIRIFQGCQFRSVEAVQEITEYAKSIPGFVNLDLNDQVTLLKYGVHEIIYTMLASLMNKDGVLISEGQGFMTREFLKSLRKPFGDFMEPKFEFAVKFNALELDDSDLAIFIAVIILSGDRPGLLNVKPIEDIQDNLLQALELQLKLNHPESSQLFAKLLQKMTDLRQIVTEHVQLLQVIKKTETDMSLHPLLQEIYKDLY
Chain of Bile acid receptor (Homo sapiens) (Q96RI1 whole entry, looked up): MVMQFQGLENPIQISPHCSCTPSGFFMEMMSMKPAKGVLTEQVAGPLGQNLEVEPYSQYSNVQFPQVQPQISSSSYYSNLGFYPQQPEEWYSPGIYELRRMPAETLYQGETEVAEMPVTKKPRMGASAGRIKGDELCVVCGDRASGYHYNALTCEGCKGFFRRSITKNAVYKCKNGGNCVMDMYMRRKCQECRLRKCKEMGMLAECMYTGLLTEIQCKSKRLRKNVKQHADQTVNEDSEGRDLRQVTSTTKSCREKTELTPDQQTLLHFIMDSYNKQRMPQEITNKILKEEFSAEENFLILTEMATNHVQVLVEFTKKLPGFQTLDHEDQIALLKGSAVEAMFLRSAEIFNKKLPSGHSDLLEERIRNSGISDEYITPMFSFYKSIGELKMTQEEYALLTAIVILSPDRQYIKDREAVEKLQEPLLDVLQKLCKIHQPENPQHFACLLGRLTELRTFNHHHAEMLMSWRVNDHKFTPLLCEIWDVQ
Chain of Vitamin D3 receptor (Homo sapiens) (P11473 whole entry, looked up): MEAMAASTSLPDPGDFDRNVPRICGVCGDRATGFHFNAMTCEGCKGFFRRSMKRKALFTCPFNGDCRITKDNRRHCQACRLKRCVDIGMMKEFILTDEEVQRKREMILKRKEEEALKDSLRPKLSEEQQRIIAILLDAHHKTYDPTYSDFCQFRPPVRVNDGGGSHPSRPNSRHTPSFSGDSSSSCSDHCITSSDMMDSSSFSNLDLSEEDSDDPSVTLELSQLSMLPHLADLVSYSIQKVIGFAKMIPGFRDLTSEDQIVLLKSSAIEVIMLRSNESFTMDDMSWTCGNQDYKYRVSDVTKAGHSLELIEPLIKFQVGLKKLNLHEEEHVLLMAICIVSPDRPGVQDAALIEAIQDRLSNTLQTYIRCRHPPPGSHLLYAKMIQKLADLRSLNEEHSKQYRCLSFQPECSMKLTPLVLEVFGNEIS

Which Potency [1] does the source give for `Cn1sc(Cl)cc1=O` here?
Its Potency is “inactive”.

And the Potency [2]?
Its Potency is “inactive”.

And the Potency [3]?
The Potency was “inactive”.

What about the Potency [4] of the same molecule?
Its Potency is “inactive”.

What about the Potency [5] of the same molecule?
The Potency was “inactive”.

And the Potency [6]?
Its Potency is “inactive”.

What about the outcome [7] of the same molecule?
Its outcome is “inactive”.

And the Potency [8]?
The Potency was “inactive”.

And the Potency [9]?
The Potency was “inactive”.

And the Potency [10]?
The Potency was “inactive”.

What about the Potency [11] of the same molecule?
The Potency was “inactive”.

And the outcome [12]?
The outcome was “inactive”.

What about the Potency [13] of the same molecule?
Its Potency is “inactive”.

What about the outcome [14] of the same molecule?
The outcome was “inactive”.

And the outcome [15]?
The outcome was “inactive”.

Which results are given for `Clc1cc(Cl)c(Cl)c(Cl)c1`?
Potency [1]: inactive; Potency [2]: inactive; Potency [3]: inactive; Potency [16]: inactive; Potency [4]: inactive; Potency [5]: inactive; outcome [17]: inactive; Potency [6]: inactive; outcome [7]: inactive; Potency [9]: inactive; Potency [13]: inactive; outcome [14]: inactive; outcome [15]: inactive

Which results are given for `O=C(O)C(F)(F)C(F)(F)C(F)(F)C(F)(F)C(F)(F)C(F)(F)C(F)(F)C(F)(F)C(F)(F)C(F)(F)F`?
Potency [1]: inactive; Potency [2]: inactive; Potency [18]: inactive; Potency [16]: inactive; Potency [4]: inactive; Potency [5]: inactive; outcome [17]: inactive; Potency [6]: inactive; Potency [8]: inactive; Potency [10]: inactive; Potency [11]: inactive; outcome [12]: inactive; Potency [13]: inactive; outcome [14]: inactive; outcome [15]: inactive

With `COc1nn(CSP(=S)(OC)OC)c(=O)s1` as the molecule, how does the Potency [1] read?
Its Potency is 68.6 µM (active).

And the Potency [2]?
Its Potency is “inactive”.

And the Potency [3]?
The Potency was 49 µM (active).

And the Potency [4]?
Its Potency is “inactive”.

And the Potency [6]?
Its Potency is “inactive”.

And the outcome [12]?
Its outcome is “inactive”.

And the Potency [13]?
The Potency was “inactive”.

With `CCCCNP(N)(N)=S` as the molecule, how does the Potency [1] read?
The Potency was “inactive”.

What about the Potency [2] of the same molecule?
The Potency was “inactive”.

What about the Potency [3] of the same molecule?
The Potency was “inactive”.

What about the Potency [16] of the same molecule?
Its Potency is “inactive”.

And the Potency [19]?
The Potency was “inactive”.

And the Potency [4]?
The Potency was “inactive”.

And the Potency [5]?
The Potency was “inactive”.

And the outcome [17]?
Its outcome is “inactive”.

What about the Potency [6] of the same molecule?
Its Potency is “inactive”.

And the outcome [7]?
Its outcome is “inactive”.

What about the Potency [8] of the same molecule?
The Potency was “inactive”.

What about the Potency [9] of the same molecule?
The Potency was “inactive”.

What about the Potency [10] of the same molecule?
The Potency was “inactive”.

What about the Potency [11] of the same molecule?
The Potency was “inactive”.

And the outcome [14]?
The outcome was “inactive”.

What about the outcome [15] of the same molecule?
Its outcome is “inactive”.

Which Potency [1] does the source give for `CC(C)(C)c1cc([N+](=O)[O-])cc([N+](=O)[O-])c1O` here?
Its Potency is 17.2 µM (active).

What about the Potency [2] of the same molecule?
The Potency was 27.2 µM (active).

What about the Potency [11] of the same molecule?
The Potency was “inactive”.

What about the outcome [14] of the same molecule?
Its outcome is “inactive”.

For `O=[N+]([O-])c1ccc(F)c([N+](=O)[O-])c1`, which Potency [1] is on record?
Its Potency is “inactive and 30.9 µM (active)”.

What about the Potency [2] of the same molecule?
The Potency was “inactive and 49 µM (active)”.

What about the Potency [18] of the same molecule?
The Potency was “inactive”.

What about the Potency [4] of the same molecule?
The Potency was 30.9 µM (active).

And the Potency [5]?
The Potency was “inactive”.

What about the outcome [7] of the same molecule?
The outcome was “inactive”.

What about the Potency [9] of the same molecule?
The Potency was “inactive”.

And the Potency [10]?
Its Potency is “inactive”.

What about the Potency [11] of the same molecule?
The Potency was 2.21 µM (active).

What about the outcome [12] of the same molecule?
The outcome was “inactive”.

And the outcome [14]?
The outcome was “inactive”.

And the outcome [15]?
The outcome was “inactive”.

With `CCOc1nc(F)cc2nc(S(=O)(=O)Nc3c(Cl)cccc3Cl)nn12` as the molecule, how does the Potency [1] read?
The Potency was “inactive”.

And the Potency [2]?
Its Potency is “inactive”.

And the Potency [3]?
Its Potency is “inactive”.

What about the Potency [19] of the same molecule?
The Potency was “inactive”.

What about the Potency [4] of the same molecule?
The Potency was “inactive”.

And the Potency [5]?
Its Potency is “inactive”.

What about the outcome [17] of the same molecule?
The outcome was “inactive”.

What about the Potency [6] of the same molecule?
Its Potency is “inactive”.

What about the outcome [7] of the same molecule?
The outcome was “inactive”.

And the Potency [10]?
The Potency was “inactive”.

What about the Potency [11] of the same molecule?
The Potency was “inactive”.

What about the Potency [13] of the same molecule?
Its Potency is “inactive”.

With `COP(=S)(OC)Oc1cc(Cl)c(I)cc1Cl` as the molecule, how does the Potency [1] read?
Its Potency is “inactive”.

And the Potency [2]?
Its Potency is “inactive”.

And the Potency [3]?
Its Potency is 27.5 µM (active).

What about the Potency [16] of the same molecule?
The Potency was “inactive”.

What about the Potency [5] of the same molecule?
Its Potency is “inactive”.

And the Potency [6]?
Its Potency is “inactive”.

What about the outcome [7] of the same molecule?
The outcome was “inactive”.

And the Potency [9]?
Its Potency is “inactive”.

And the Potency [10]?
The Potency was “inactive”.

And the Potency [13]?
Its Potency is “inactive”.

And the outcome [14]?
The outcome was “inactive”.

Which results are given for `CC(C)N(C(=O)COc1nnc(C(F)(F)F)s1)c1ccc(F)cc1`?
Potency [1]: inactive; Potency [2]: inactive; Potency [3]: 7.76 µM (active); Potency [16]: inactive; Potency [4]: inactive; outcome [7]: inactive; Potency [11]: inactive; outcome [12]: inactive; Potency [13]: inactive

For `O=C(CCl)c1ccc(Cl)cc1Cl`, which Potency [1] is on record?
The Potency was “inactive”.

What about the Potency [2] of the same molecule?
Its Potency is “inactive”.

And the Potency [19]?
The Potency was 5.31 µM (active).

What about the Potency [4] of the same molecule?
Its Potency is “inactive and 26.6 µM (active)”.

What about the Potency [5] of the same molecule?
The Potency was 8.41 µM (active).

And the Potency [6]?
Its Potency is 18.8 µM (active).

What about the Potency [8] of the same molecule?
The Potency was “inactive and 29.8 µM (active)”.

And the Potency [10]?
Its Potency is “inactive”.

What about the Potency [13] of the same molecule?
The Potency was “inactive and 29.8 µM (active)”.
